PubChem BioAssay
For some of these results: Potency and affinity values are given separately. Active and inactive are the calls of the source.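 Rule for the calls, unless noted: active = primary screen hit whose calcium fluorescence ratio, in both repeats, exceeds the weak agonist control mean by 3 SD; inactive = the rest.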

Assays:
[1] = test system: TRPC4 beta (transient receptor potential cation channel C4), mouse; assay: TRPC4 cation channel opening, retest – cell-based, Fluo4 calcium, HEK293 TRPC4beta/mu-opioid, duplicates, 10 µM, confirmation (AID 2426;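 active = fluorescence ratio normalized to control raised more than 50% in primary screen plus both repeat runs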;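 for activation: percent rise of integrated ratio over buffer wells lacking compound which define 0%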); settings: Fluo4 calcium fluorescence, at 10 µM; hits give high values
[2] = test system: transient receptor potential cation channel C4 beta (TRPC4), mouse; assay: TRPC4 cation channel opening, second retest – cell-based, second round, Fluo4, HEK293 TRPC4beta/mu-opioid, 1 µM, confirmation (AID 2461;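 active = primary screen active and over 50% activation in each of two duplicate runs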); settings: Fluo4 calcium fluorescence, at 1 µM; hits give high values
[3] = test system: TRPC4 (transient receptor potential cation channel C4 beta), mouse; assay: potentiation of DAMGO EC20 TRPC4 response – cell-based, second round, Fluo-4, HEK293 TRPC4beta/mu-opioid, 1 µM, confirmation (AID 2554;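 active = primary screen hit whose fluorescence ratio, in both repeats, exceeds the weak agonist control mean by 3 SD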); settings: DAMGO EC20, Fluo-4 calcium flux, at 1 µM; hits give high values
[4] = test system: TRPC4 beta (transient receptor potential cation channel C4), mouse; assay: potentiation of DAMGO EC20 TRPC4 response – cell-based, Fluo-4, HEK293 TRPC4beta/mu-opioid, confirmation (AID 2555); settings: DAMGO EC20, Fluo-4 calcium flux, at 10 µM; hits give high values
[5] = target: Short transient receptor potential channel 4 (Mus musculus) (UniProt Q9QUQ5); assay: blockers of DAMGO-evoked TRPC4 calcium flux – cell-based, Fluo4, HEK293 TRPC4beta/mu-opioid, confirmation (AID 2636;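 active = calcium signal cut by more than 3 SD below the full-agonist control yet still positive, in both repeats and the earlier primary screen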); settings: at 10 µM; hits give high values
Sequence of Short transient receptor potential channel 4 (Mus musculus) (Q9QUQ5 whole entry, looked up): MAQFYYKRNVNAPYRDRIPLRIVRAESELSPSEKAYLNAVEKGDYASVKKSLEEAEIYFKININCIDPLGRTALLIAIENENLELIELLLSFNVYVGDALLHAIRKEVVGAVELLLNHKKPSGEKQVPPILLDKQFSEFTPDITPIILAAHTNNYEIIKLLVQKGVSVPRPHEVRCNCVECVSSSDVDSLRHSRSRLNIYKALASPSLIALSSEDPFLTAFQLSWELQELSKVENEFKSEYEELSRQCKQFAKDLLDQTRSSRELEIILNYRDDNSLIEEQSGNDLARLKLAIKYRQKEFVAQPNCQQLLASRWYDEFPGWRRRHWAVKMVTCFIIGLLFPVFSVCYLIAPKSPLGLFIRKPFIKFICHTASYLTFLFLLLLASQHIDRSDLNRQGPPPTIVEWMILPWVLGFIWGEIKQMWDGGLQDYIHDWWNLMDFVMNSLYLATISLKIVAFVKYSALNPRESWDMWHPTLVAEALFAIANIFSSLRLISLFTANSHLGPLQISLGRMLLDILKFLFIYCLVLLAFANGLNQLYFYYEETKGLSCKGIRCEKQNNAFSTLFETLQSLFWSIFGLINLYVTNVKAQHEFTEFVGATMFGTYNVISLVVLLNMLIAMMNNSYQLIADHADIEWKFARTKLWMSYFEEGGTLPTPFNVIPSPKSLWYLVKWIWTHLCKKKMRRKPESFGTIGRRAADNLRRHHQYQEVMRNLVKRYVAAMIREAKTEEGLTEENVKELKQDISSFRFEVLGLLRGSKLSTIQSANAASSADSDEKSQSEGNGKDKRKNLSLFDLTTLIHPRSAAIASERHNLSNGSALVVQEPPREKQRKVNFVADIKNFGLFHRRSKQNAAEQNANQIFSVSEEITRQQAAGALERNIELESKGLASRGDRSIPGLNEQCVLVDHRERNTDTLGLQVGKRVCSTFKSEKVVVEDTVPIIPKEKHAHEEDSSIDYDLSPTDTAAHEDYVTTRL

[6] = target: Short transient receptor potential channel 4 (Mus musculus) (UniProt Q9QUQ5); assay: blockers of DAMGO-evoked TRPC4 calcium flux – cell-based, second round, Fluo4, HEK293 TRPC4beta/mu-opioid, 1 µM, confirmation (AID 2637;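 active = calcium signal ratio cut to more than 3 SD under the fully stimulated control mean yet still positive, in both repeats and the primary screen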); settings: at 1 µM; hits give high values
[7] = target: Short transient receptor potential channel 4 (Mus musculus) (UniProt Q9QUQ5); assay: calcium entry via TRPC4 opening agents – cell-based, HEK293 TRPC4/mu-opioid, Fluo-4 calcium, dose response (AID 434937;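 active = primary screen activator hit with a dose response curve and TRPC4 channel activation at any tested dose; inactive = no activation, no dose response, or not a primary hit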)
[8] = target: Short transient receptor potential channel 4 (Mus musculus) (UniProt Q9QUQ5); assay: potentiation of DAMGO-evoked TRPC4 calcium signal – cell-based, HEK293 TRPC4/mu-opioid, Fluo-4 calcium, EC20 DAMGO, dose response (AID 434941;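 active = earlier screen potentiator hit that boosts the TRPC4 ion channel at some dose, with a dose response; inactive = no potentiation, no dose response, or not a prior hit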;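 note: calcium entry triggered by an EC20 dose of DAMGO at the co-expressed mu-opioid receptor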)
[9] = target: Short transient receptor potential channel 4 (Mus musculus) (UniProt Q9QUQ5); assay: block of DAMGO-driven TRPC4 calcium entry – cell-based, HEK293 TRPC4/mu-opioid, Fluo-4 calcium, dose response (AID 434942;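 active = primary screen inhibitor hit that blocks the TRPC4 channel at some tested dose, yielding a dose curve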)
[10] = target: Short transient receptor potential channel 6 (Mus musculus) (UniProt Q61143); assay: TRPC6 blockade by TRPC4 inhibitor hits – cell-based, HEK293, membrane potential dye, duplicate, selectivity assay for TRPC4 inhibitor project, confirmation (AID 434948;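 active = active in primary screen and both duplicates, each dropping signal beyond three positive-control SD with fluorescence still positive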); settings: HEK293 TRPC6, membrane potential dye fluorescence, at 10 µM, stimulated with maximal-effect acetylcholine; hits give high values
Sequence of Short transient receptor potential channel 6 (Mus musculus) (Q61143 whole entry, looked up): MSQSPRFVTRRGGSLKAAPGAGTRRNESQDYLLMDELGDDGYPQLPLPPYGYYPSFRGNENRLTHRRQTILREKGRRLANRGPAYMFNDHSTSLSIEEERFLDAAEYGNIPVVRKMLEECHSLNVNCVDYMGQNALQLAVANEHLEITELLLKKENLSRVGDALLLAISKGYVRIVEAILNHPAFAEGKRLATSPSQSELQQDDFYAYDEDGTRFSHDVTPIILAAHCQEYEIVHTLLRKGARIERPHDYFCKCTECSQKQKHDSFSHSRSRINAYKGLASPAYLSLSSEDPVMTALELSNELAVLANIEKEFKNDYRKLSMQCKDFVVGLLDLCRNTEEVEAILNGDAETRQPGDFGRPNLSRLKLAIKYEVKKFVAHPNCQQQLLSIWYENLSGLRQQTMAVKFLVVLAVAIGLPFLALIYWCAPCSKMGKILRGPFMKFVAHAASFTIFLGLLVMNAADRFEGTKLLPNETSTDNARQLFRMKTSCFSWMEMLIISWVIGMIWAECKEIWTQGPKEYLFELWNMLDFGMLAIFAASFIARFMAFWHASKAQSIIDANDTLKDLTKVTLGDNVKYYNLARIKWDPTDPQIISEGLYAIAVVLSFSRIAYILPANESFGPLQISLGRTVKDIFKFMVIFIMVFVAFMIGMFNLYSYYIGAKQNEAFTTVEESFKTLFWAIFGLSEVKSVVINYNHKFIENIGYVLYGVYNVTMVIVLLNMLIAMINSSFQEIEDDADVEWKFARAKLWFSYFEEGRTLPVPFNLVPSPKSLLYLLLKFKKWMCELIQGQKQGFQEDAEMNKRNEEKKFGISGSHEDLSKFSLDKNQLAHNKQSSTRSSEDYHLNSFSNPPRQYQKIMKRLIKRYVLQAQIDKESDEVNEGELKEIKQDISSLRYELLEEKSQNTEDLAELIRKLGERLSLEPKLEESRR

[11] = target: Short transient receptor potential channel 6 (Mus musculus) (UniProt Q61143); assay: TRPC6 opening by TRPC4 activator hits – cell-based, HEK293, membrane potential dye, duplicate, selectivity assay for TRPC4 activator project, confirmation (AID 434950;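 active = membrane potential signal rise above negative control mean plus 3 SD in both duplicates, also active in the earlier TRPC4 screen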;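 for activation: 0% = buffer only wells and 100% = acetylcholine maximal-effect wells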); settings: HEK293 TRPC6, membrane potential fluorescence, at 10 µM; activation: hits give high values; outcome: activation
[12] = target: Short transient receptor potential channel 6 (Mus musculus) (UniProt Q61143); assay: positive modulators of mouse TRPC6 channel – HEK293 cells, membrane potential dye, duplicate, selectivity assay for TRPC4 potentiator project, confirmation (AID 434952;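 active = compound raising the membrane signal above positive-control mean plus 3 SD in both repeats, and a primary screen hit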); settings: HEK293 TRPC6, membrane potential dye fluorescence, at 10 µM, maximal acetylcholine added after compound; hits give high values
[13] = target: Short transient receptor potential channel 4 (Mus musculus) (UniProt Q9QUQ5); assay: calcium flux activators in TRPC4/5HT1a cells, counter-screen for TRPC4 activator project, cell-based, second counter screen, HEK293 TRPC4/5HT1a, Fluo-4 (AID 434977;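 active = calcium signal rise above buffer-control mean plus 5 SD in both duplicates, and also a hit in the primary screen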;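 for activation: plate controls were assay buffer for no effect and maximal serotonin response for full effect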); settings: Fluo-4 calcium flux, at 10 µM; hits give high values
[14] = serotonin-gated TRPC4 signal block – cell-based, second counter screen, HEK293 TRPC4/5HT1a, Fluo-4, counter-screen for TRPC4 inhibitor project, confirmation (AID 434978;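 active = primary screen active whose calcium signal fell more than 3 SD beyond the full-serotonin control mean in both duplicate plates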;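 note: serotonin given first at submaximal then at maximal dose after compound preincubation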); settings: Fluo-4 calcium flux, at 10 µM, serotonin added to trigger calcium flux; hits give high values
[15] = test system: TRPC4 (mouse), co-expressed with 5HT1a in HEK293; assay: enhancement of serotonin-evoked TRPC4 response – cell-based, second counter screen, HEK293 TRPC4/5HT1a, Fluo-4, counter-screen for TRPC4 potentiator project, confirmation (AID 434979;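 active = signal rise over 3 SD above mean of control wells given weak agonist, in both repeats and first screen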); settings: Fluo-4 calcium flux, at 10 µM, serotonin added at its EC20 dose; hits give high values
[16] = nonspecific calcium rise without TRPC4 – cell-based, HEK293 mu-opioid receptor line, counter-screen for TRPC4 activator project, confirmation (AID 449723;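 active = hit in primary screen, with calcium signal over 5 SD above buffer well mean in both duplicates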;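 note: counter screen cells carry the mu-opioid receptor alone and lack TRPC4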); settings: HEK293 mu-opioid cells, Fluo-4 calcium fluorescence, at 10 µM; hits give high values
[17] = nonspecific potentiation of DAMGO calcium response – cell-based, HEK293 mu-opioid receptor line, counter-screen for TRPC4 allosteric potentiator project, confirmation (AID 449724;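 active = calcium signal rise more than 3 SD above the low-dose agonist control mean, in both duplicate plates and the primary screen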); settings: HEK293 mu-opioid receptor cells, Fluo-4 calcium flux, at 10 µM, compound added before EC20 DAMGO stimulus; hits give high values

CN1/C(=C\C=[N+](C)c2ccccc2)C(C)(C)c2ccccc21
inactive: outcome [1] | outcome [2] | outcome [3] | outcome [4] | outcome [5] | outcome [6] | outcome [7] | outcome [8] | outcome [9] | outcome [10] | outcome [11] | outcome [12] | outcome [13] | outcome [14] | outcome [15] | outcome [16] | outcome [17]

CCOC(=O)c1c(NC(=O)C2CCCO2)sc2c1CCC2 (centres undefined)
active: potentiation [4] 40% | potentiation [15] 47.8%
inactive: outcome [1] | outcome [2] | outcome [3] | outcome [5] | outcome [6] | outcome [7] | outcome [8] | outcome [9] | outcome [10] | outcome [11] | outcome [12] | outcome [13] | outcome [14] | outcome [16] | outcome [17]

CN(Cc1ccccc1)Cc1nc2c(c(=O)n(C)c(=O)n2C)n1CCCc1ccccc1
active: potentiation [15] 8.51%
inactive: outcome [1] | outcome [2] | outcome [3] | outcome [4] | outcome [5] | outcome [6] | outcome [7] | outcome [8] | outcome [9] | outcome [10] | outcome [11] | outcome [12] | outcome [13] | outcome [14] | outcome [16] | outcome [17]

Cc1ccc(Cn2c(=N)c(C(=O)NCCN3CCOCC3)cc3c(=O)n4ccccc4nc32)cc1
active: potentiation [4] 31%
inactive: outcome [1] | outcome [2] | outcome [3] | outcome [5] | outcome [6] | outcome [7] | outcome [8] | outcome [9] | outcome [10] | outcome [11] | outcome [12] | outcome [13] | outcome [14] | outcome [15] | outcome [16] | outcome [17]

CCOc1ccc(-n2cnnn2)cc1S(=O)(=O)NCc1ccccc1
inactive: outcome [1] | outcome [2] | outcome [3] | outcome [4] | outcome [5] | outcome [6] | outcome [7] | outcome [8] | outcome [9] | outcome [10] | outcome [11] | outcome [12] | outcome [13] | outcome [14] | outcome [15] | outcome [16] | outcome [17]

CCOc1ccc2nc(NCCNC(=O)C3CC3)c(C)cc2c1
inactive: outcome [1] | outcome [2] | outcome [3] | outcome [4] | outcome [5] | outcome [6] | outcome [7] | outcome [8] | outcome [9] | outcome [10] | outcome [11] | outcome [12] | outcome [13] | outcome [14] | outcome [15] | outcome [16] | outcome [17]

CC(C)(C)c1ccc(-c2nc3cc(N)ccc3o2)cc1
inactive: outcome [1] | outcome [2] | outcome [3] | outcome [4] | outcome [5] | outcome [6] | outcome [7] | outcome [8] | outcome [9] | outcome [10] | outcome [11] | outcome [12] | outcome [13] | outcome [14] | outcome [15] | outcome [16] | outcome [17]

O=C(CC1CCCCC1)c1c(O)c2ccccc2oc1=O
inactive: outcome [2] | outcome [3] | outcome [4] | outcome [5] | outcome [6] | outcome [7] | outcome [8] | outcome [9] | outcome [10] | outcome [12] | outcome [14] | outcome [15] | outcome [17]
active: activation [1] 151% | activation [11] 33.5% | activation [13] 62.5% | activation [16] 30.8%

Cc1ccc(NC(=O)C2CCC(CNC(=O)[C@@H]3Cc4ccccc4CN3)CC2)cc1 (some centres undefined)
inactive: outcome [1] | outcome [2] | outcome [3] | outcome [4] | outcome [5] | outcome [6] | outcome [7] | outcome [8] | outcome [9] | outcome [10] | outcome [11] | outcome [12] | outcome [13] | outcome [14] | outcome [15] | outcome [16] | outcome [17]

CCOC(=O)C1=C(NC(=S)NC(=O)c2ccccc2)c2ccccc2CC1(C)C
active: potentiation [4] 12% | potentiation [15] 27.1%
inactive: outcome [1] | outcome [2] | outcome [3] | outcome [5] | outcome [6] | outcome [7] | outcome [8] | outcome [9] | outcome [10] | outcome [11] | outcome [12] | outcome [13] | outcome [14] | outcome [16] | outcome [17]

O=S(=O)(c1ccc(Cl)cc1Br)N1CCCCC1
inactive: outcome [1] | outcome [2] | outcome [3] | outcome [4] | outcome [5] | outcome [6] | outcome [7] | outcome [8] | outcome [9] | outcome [10] | outcome [11] | outcome [12] | outcome [13] | outcome [14] | outcome [15] | outcome [16] | outcome [17]

O=C(CC1C(=O)NCCN1C(=O)Nc1ccccc1)Nc1cc(Cl)cc(Cl)c1 (centres undefined)
inactive: outcome [1] | outcome [2] | outcome [3] | outcome [5] | outcome [6] | outcome [7] | outcome [8] | outcome [9] | outcome [10] | outcome [11] | outcome [12] | outcome [13] | outcome [14] | outcome [16] | outcome [17]
active: potentiation [4] 15% | potentiation [15] 21.1%

Cc1ccc(C)c(OCCCCN2CCNCC2)c1C
inactive: outcome [1] | outcome [2] | outcome [3] | outcome [5] | outcome [6] | outcome [7] | outcome [8] | outcome [9] | outcome [10] | outcome [11] | outcome [12] | outcome [13] | outcome [14] | outcome [16] | outcome [17]
active: potentiation [4] 9% | potentiation [15] 29.4%

CC(=O)Cc1nsc(NC(=O)c2csc3c2CCCC3)n1
inactive: outcome [1] | outcome [2] | outcome [3] | outcome [4] | outcome [5] | outcome [6] | outcome [7] | outcome [8] | outcome [9] | outcome [10] | outcome [11] | outcome [12] | outcome [13] | outcome [14] | outcome [15] | outcome [16] | outcome [17]

Cc1[nH]nc(Nc2ccccc2)c1[N+](=O)[O-]
active: potentiation [15] 20.8%
inactive: outcome [1] | outcome [2] | outcome [3] | outcome [4] | outcome [5] | outcome [6] | outcome [7] | outcome [8] | outcome [9] | outcome [10] | outcome [11] | outcome [12] | outcome [13] | outcome [14] | outcome [16] | outcome [17]

COc1cc(COCC(O)CN2CCN(CCN3C(=O)c4cccc5cccc(c45)C3=O)CC2)cc(OC)c1OC (centres undefined)
inactive: outcome [1] | outcome [2] | outcome [3] | outcome [4] | outcome [5] | outcome [6] | outcome [7] | outcome [8] | outcome [9] | outcome [10] | outcome [11] | outcome [12] | outcome [13] | outcome [14] | outcome [15] | outcome [16] | outcome [17]

O=C(CSc1nnc(-c2ccccc2)o1)c1ccc2c(c1)OCCO2
inactive: outcome [1] | outcome [2] | outcome [3] | outcome [4] | outcome [5] | outcome [6] | outcome [7] | outcome [8] | outcome [9] | outcome [10] | outcome [11] | outcome [12] | outcome [13] | outcome [14] | outcome [15] | outcome [16] | outcome [17]
